Measured values: PubChem BioAssay
The source made the active and inactive calls.

Legend:
[1] = tested on: PRMT1 (protein arginine N-methyltransferase 1); assay: small molecules binding arginine methyltransferase PRMT1 – biochemical, small-molecule microarray, 635 nm fluorescence, primary screen (AID 1088); details: higher = more signal;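 also: binding of Prmt1 protein to compounds spotted on small-molecule microarray slides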
[2] = growth effects on S. cerevisiae YJM789 – YJM789 clinical isolate, OD600, 24 h, basal, primary screen (AID 1089); details: higher = more signal, called active from +8 up or from −8 down;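 also: growth of clinical yeast isolate S. cerevisiae YJM 789 seeded 1000 cells per well; test concentration not given here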
[3] = S. pombe growth modifiers, basal conditions – strain 972, OD600, 24 h, no modulator, primary screen (AID 1090);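 also: basal condition with compound alone and no growth modifier present; test concentration not given here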; details: S. pombe 972 growth, higher = more signal, called active from +8 up or from −8 down
[4] = budding yeast growth modifiers under rapamycin – strain BY4716, OD600, 96 h, primary screen (AID 1091); also: test concentration not given here; details: S. cerevisiae BY4716 + rapamycin, higher = more signal, called active from +8 up or from −8 down
[5] = target: Torsin-1A-interacting protein 2 (Homo sapiens) (UniProt Q8NFQ8); assay: small molecules binding lysate-expressed LULL1 – cell lysate, human LULL1 lysate, 635/667 nm fluorescence, primary screen (AID 1092); details: small-molecule microarray, hLULL1 lysate binding, 635 nm fluorescence; higher = more signal;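 also: probe is lysate of COS7 cells overexpressing human LULL1; score merges per-feature 667 nm fluorescence with signal-to-noise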
[6] = optical density change of DRC41 E. coli – strain DRC41, OD650, 24 h, E. coli filamentation project, primary screen (AID 1093);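 also: MC1000 strain lacking acrAB efflux and sulA so SOS filamentation is blocked; test concentration not given here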; details: E. coli DRC41 growth, higher = more signal, called active from +8 up or from −8 down
[7] = probe aLefty2 binding to arrayed compounds – biochemical, biotinylated probe, 635/667 nm fluorescence, primary screen (AID 1094); details: small-molecule microarray, higher = more signal;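 also: score merges spot fluorescence near 667 nm with spot signal-to-noise ratio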
[8] = tested on: Noggin (protein binding on small-molecule microarray); assay: small molecules binding Noggin protein – biochemical, 635/667 nm fluorescence, primary screen (AID 1095); details: 635 nm fluorescence, higher = more signal;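 also: score merges 667 nm feature fluorescence with signal to noise over triplicate slides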
[9] = target: Neurogenic locus notch homolog protein 3 (Homo sapiens) (UniProt Q9UM47); assay: small molecules binding NOTCH3 protein – biochemical, 635/667 nm fluorescence, primary screen (AID 1096); details: small-molecule microarray, 635 nm fluorescence, higher = more signal
[10] = probe aEGFR binding to arrayed compounds – biochemical, biotinylated probe, 635/667 nm fluorescence, primary screen (AID 1097); details: small-molecule microarray, higher = more signal;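 also: probe is a biotinylated anti-EGFR antibody binding compounds printed on slides; score combines fluorescence near 667 nm and signal to noise of each spot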
[11] = tested on: Plasmodium falciparum Sir2 (PF13_0152, Sir2A); assay: Plasmodium falciparum Sir2A binding compounds – biochemical, small-molecule microarray, 635 nm fluorescence, primary screen (AID 1098); details: fluorescence 635 nm, higher = more signal;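 also: score merges spot fluorescence intensity with its signal-to-noise ratio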
[12] = probe aDKK1 binding to arrayed compounds – biochemical, biotinylated probe, 635/667 nm fluorescence, primary screen (AID 1099); details: small-molecule microarray, higher = more signal;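 also: score merges 667nm spot fluorescence with signal to noise across triplicate slides; reference of the scale not given here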
[13] = probe aCHRDL2 binding to arrayed compounds – biochemical, biotinylated probe, 635/667 nm fluorescence, primary screen (AID 1100); details: small-molecule microarray, higher = more signal
[14] = change in splice reporter luminescence, either direction, cell-based, HEK293, spliceosome inhibition project, primary screen (AID 1101); details: HEK293 splicing luciferase reporter, 24 h, higher = more signal, called active from +8 up or from −8 down;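 also: HEK293 cells carrying a splicing-competent luciferase reporter gene; test concentration not given here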
[15] = target: Fibroblast growth factor 10 (Homo sapiens) (UniProt O15520); assay: compounds binding fibroblast growth factor 10 – biochemical, small-molecule microarray, 635 nm fluorescence, primary screen (AID 1102); details: FGF10 binding, fluorescence 635 nm, higher = more signal
[16] = tested on: glycogen synthase kinase-3 (GSK3A per assay name; protocol says GSK3B); assay: compounds binding glycogen synthase kinase-3 – biochemical, small-molecule microarray, 635 nm fluorescence, GSK3A, primary screen (AID 1103); details: fluorescence 635 nm, higher = more signal; also: the record names both GSK3A and GSK3B
[17] = target: Epidermal growth factor receptor (Homo sapiens) (UniProt P00533); assay: compounds binding epidermal growth factor receptor – biochemical, small-molecule microarray, 635 nm fluorescence, primary screen (AID 1104); details: EGFR binding, higher = more signal;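 also: score merges 667 nm emission intensity with spot signal to noise over triplicate slides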
[18] = target: Follistatin-related protein 3 (Homo sapiens) (UniProt O95633); assay: compounds binding follistatin-related protein 3 – biochemical, small-molecule microarray, 635 nm fluorescence, primary screen (AID 1105); details: FSTL3 binding, higher = more signal;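 also: score merges emission near 667 nm and signal to noise per printed spot across three slides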
[19] = target: Dickkopf-related protein 1 (Homo sapiens) (UniProt O94907); assay: small molecules binding DKK1 protein – biochemical, small-molecule microarray, 635 nm fluorescence scan, primary screen (AID 1106); details: higher = more signal;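 also: score merges emission near 667 nm with signal to noise over three replicate slides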
[20] = tested on: Inhibin beta A chain (activin A); assay: small molecules binding activin A – biochemical, small-molecule microarray, 635 nm fluorescence scan, primary screen (AID 1107); details: INHBA, higher = more signal;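 also: mouse activin A protein probed at 4.33 µg/mL on printed slides; score merges bound-protein fluorescence near 667 nm with spot signal-to-noise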

Neurogenic locus notch homolog protein 3 (Homo sapiens), sequence (Q9UM47 whole entry, looked up): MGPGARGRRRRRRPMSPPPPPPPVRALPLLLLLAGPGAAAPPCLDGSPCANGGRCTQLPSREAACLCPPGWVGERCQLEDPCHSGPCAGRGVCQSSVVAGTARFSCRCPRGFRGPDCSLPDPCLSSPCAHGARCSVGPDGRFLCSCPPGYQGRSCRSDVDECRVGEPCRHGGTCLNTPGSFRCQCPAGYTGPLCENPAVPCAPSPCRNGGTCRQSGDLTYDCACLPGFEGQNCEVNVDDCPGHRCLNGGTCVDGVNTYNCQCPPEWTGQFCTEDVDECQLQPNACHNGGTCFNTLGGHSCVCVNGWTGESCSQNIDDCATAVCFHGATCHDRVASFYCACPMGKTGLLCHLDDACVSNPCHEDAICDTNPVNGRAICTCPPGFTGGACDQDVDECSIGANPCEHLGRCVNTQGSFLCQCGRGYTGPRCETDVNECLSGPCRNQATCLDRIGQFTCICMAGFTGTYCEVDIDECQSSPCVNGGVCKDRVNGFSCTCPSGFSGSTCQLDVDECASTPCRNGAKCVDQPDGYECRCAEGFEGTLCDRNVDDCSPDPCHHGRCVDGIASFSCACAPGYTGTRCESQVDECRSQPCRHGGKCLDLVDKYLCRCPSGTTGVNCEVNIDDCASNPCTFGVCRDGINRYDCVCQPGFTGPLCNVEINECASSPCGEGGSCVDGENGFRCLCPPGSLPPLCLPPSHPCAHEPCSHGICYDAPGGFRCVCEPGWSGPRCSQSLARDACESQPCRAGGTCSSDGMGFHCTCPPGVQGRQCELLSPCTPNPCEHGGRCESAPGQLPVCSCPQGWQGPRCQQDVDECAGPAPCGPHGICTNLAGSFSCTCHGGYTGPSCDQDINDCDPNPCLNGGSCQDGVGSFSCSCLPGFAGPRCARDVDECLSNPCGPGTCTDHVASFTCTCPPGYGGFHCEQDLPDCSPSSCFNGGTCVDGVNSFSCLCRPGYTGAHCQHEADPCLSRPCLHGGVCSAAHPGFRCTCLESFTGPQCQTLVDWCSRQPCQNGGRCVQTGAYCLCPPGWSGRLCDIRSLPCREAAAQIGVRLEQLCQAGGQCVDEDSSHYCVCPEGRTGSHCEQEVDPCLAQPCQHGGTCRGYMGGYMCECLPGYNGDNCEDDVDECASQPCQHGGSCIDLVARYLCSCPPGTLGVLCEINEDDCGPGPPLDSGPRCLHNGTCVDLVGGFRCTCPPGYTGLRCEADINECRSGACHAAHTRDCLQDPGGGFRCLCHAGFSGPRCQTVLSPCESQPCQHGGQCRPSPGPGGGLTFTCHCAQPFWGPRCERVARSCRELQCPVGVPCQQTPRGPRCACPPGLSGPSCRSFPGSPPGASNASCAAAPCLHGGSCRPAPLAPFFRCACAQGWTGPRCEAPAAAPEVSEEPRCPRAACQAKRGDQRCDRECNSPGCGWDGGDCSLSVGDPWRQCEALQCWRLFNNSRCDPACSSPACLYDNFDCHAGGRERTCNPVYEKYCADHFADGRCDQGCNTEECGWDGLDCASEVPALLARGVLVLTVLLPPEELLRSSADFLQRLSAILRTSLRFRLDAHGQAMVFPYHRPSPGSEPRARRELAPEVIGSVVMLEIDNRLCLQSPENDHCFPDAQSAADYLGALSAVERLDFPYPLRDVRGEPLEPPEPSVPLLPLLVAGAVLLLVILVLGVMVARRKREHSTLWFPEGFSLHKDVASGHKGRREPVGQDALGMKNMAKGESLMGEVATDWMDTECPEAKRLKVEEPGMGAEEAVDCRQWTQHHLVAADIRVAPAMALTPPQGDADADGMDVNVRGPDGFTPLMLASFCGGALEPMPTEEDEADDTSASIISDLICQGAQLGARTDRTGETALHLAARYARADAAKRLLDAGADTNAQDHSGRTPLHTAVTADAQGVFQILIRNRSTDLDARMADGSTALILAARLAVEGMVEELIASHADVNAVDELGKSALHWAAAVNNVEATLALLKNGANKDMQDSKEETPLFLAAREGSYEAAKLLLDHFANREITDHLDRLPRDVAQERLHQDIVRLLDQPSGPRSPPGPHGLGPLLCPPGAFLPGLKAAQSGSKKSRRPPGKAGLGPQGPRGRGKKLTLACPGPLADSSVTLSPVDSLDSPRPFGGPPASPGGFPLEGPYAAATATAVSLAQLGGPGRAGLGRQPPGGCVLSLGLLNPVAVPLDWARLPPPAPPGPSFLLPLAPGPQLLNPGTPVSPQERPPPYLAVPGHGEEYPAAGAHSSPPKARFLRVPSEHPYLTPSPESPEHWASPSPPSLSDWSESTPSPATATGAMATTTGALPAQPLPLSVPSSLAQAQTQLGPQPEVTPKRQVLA
Follistatin-related protein 3 (Homo sapiens), sequence (O95633 whole entry, looked up): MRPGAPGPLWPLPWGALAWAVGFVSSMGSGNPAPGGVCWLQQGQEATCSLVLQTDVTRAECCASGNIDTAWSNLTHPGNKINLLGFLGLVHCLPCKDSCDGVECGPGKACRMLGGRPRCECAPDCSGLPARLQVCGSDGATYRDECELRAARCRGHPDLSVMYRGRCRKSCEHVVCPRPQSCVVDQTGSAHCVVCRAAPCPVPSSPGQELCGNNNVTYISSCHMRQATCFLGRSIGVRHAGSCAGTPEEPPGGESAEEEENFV
Fibroblast growth factor 10 (Homo sapiens), sequence (O15520 whole entry, looked up): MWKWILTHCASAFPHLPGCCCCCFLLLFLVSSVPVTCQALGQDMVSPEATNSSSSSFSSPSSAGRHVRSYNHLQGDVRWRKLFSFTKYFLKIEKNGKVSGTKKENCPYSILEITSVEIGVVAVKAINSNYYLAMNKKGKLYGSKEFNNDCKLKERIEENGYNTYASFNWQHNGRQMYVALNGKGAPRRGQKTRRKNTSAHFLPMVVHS
Epidermal growth factor receptor (Homo sapiens), sequence (P00533 whole entry, looked up): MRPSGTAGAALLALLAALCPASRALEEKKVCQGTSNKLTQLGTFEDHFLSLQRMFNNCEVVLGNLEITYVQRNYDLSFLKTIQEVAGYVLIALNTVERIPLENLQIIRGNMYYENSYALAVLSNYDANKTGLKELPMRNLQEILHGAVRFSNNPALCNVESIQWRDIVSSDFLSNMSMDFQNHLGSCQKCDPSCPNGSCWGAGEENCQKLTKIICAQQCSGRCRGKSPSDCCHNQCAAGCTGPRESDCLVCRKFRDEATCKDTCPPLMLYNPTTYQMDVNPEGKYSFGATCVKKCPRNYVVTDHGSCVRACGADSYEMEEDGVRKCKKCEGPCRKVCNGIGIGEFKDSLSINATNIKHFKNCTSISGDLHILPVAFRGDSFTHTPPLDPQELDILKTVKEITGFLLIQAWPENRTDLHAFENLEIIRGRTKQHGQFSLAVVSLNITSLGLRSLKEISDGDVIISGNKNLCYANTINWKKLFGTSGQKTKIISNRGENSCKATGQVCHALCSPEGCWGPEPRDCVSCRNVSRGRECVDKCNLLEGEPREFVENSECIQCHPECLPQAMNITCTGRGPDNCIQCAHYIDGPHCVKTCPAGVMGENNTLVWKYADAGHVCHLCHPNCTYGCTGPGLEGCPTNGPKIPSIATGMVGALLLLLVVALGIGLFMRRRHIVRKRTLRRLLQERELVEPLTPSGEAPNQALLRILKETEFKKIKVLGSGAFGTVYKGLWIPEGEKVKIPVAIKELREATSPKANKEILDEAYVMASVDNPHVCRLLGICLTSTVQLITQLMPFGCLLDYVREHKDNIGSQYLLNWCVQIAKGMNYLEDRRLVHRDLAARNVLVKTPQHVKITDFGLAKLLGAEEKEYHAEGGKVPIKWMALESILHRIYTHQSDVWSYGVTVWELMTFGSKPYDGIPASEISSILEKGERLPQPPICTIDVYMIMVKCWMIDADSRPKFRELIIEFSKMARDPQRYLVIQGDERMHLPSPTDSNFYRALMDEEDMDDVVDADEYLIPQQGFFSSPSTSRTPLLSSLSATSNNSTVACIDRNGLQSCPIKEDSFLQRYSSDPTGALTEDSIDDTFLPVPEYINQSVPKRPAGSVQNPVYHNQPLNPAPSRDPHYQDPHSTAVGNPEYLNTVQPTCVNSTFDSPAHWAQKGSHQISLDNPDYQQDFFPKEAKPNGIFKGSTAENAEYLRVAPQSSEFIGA
Torsin-1A-interacting protein 2 (Homo sapiens), sequence (Q8NFQ8 whole entry, looked up): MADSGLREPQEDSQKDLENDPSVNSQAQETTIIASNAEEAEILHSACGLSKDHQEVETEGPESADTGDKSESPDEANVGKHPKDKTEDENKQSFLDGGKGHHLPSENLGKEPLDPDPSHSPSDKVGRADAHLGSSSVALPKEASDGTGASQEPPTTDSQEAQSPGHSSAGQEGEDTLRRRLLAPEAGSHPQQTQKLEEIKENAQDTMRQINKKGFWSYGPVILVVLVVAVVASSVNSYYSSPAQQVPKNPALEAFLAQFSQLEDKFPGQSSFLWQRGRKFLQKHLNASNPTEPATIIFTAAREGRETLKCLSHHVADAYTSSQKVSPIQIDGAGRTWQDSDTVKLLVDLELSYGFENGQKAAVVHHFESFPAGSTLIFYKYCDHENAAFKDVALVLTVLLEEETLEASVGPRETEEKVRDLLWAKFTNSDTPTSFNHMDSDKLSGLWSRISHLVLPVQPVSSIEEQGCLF
Dickkopf-related protein 1 (Homo sapiens), sequence (O94907 whole entry, looked up): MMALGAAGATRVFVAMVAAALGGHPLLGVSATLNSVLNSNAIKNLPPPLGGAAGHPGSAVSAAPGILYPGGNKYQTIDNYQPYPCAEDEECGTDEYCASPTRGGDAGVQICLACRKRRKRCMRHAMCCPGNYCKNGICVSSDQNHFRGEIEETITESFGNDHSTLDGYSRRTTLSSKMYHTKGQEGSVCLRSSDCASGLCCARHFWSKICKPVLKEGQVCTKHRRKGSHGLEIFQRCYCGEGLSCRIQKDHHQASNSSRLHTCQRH

SMILES	composite z-score [1]	z-score [2]	z-score [3]	z-score [4]	composite z-score [5]	z-score [6]	composite z-score [7]	composite z-score [8]	composite z-score [9]	composite z-score [10]	composite z-score [11]	composite z-score [12]	composite z-score [13]	z-score [14]	composite z-score [15]	composite z-score [16]	composite z-score [17]	composite z-score [18]	composite z-score [19]	composite z-score [20]
C=C(COC)/C(=C/C[C@H](OC(=O)c1ccncc1)c1ccc(CO)o1)c1cc(C(=O)OC)ccc1OC	1.55	-0.787 (inactive)	0.132 (inactive)	-0.443 (inactive)	1.84	0.55 (inactive)	0.0421	0.834	1.12	-0.112	1.69	-0.0393	-0.0885	-0.647 (inactive)	1.37	0.637	0.0603	1.15	0.82	1.34
O=C(NN=C1C[C@@H](O)[C@@H](O)[C@@H]2[C@@H]3C(=O)N(c4cccc(Oc5ccccc5)c4)C(=O)[C@@H]3CC[C@H]12)OCc1ccccc1	-0.425	0.686 (inactive)	-0.141 (inactive)	-0.669 (inactive)	0.415	1.24 (inactive)	-0.0812	0.53	0.305	-0.152	0.373	0.0708	0.408	0.0933 (inactive)	-0.113	-0.281	0.116	-0.146	-0.0924	0.242
[N-]=[N+]=Nc1ccccc1C[C@@]1(C(N)=O)N=C(c2ccc(OCCCO)cc2)O[C@@H]1c1ccccc1	0.683	-0.501 (inactive)	-0.371 (inactive)	-0.481 (inactive)	2.06	0.0722 (inactive)	0.316	-0.754	0.156	-0.0455	0.616	1.53	1.3	-1.23 (inactive)	-0.0111	-0.0514	-0.874	-0.0838	-0.82	1.34
C#CCCCON=C1C[C@@H](O)[C@@H](O)[C@@H]2[C@@H]3C(=O)N(c4cccc(Oc5ccccc5)c4)C(=O)[C@@H]3CC[C@@H]12	0.678	0.71 (inactive)	0.329 (inactive)	-0.426 (inactive)	2.51	0.303 (inactive)	-0.0961	0.376	1.1	0.0675	0.632	-0.178	0.0505	-0.417 (inactive)	0.985	0.548	0.213	0.802	-0.0498	-0.211
C[C@H](c1ccccc1)N1C(=O)[C@H]2[C@@H]3C(=CC[C@H]2C1=O)C(=O)[C@H]1O[C@H]1[C@H]3O	-0.511	0.389 (inactive)	-1.84 (inactive)	0.292 (inactive)	-0.597	-0.295 (inactive)	-0.0305	0.447	0.172	-0.138	0.816	-0.191	-0.559	4.45 (inactive)	0.388	0.359	0.626	0.359	0.87	0.527
CCOC(=O)CCN1C(=O)[C@H]2[C@H]3[C@H](O)[C@H](O)CC(=NNC(=O)OCc4ccc(OC)cc4)[C@@H]3CC[C@H]2C1=O	0.372	-0.162 (inactive)	0.151 (inactive)	-0.3 (inactive)	0.97	0.0856 (inactive)	-0.157	0.38	1.08	-0.0986	0.0745	-0.0545	-0.476	0.454 (inactive)	0.567	0.754	0.593	1.32	0.819	0.334
CC(C)(C)N1C(=O)[C@H]2[C@H]3[C@H](O)[C@H](O)CC(=NOCc4ccccc4)[C@@H]3CC[C@H]2C1=O	0.966	-1.86 (inactive)	-0.752 (inactive)	-0.715 (inactive)	1.16	-0.207 (inactive)	-0.0574	0.524	0.63	0.328	0.616	-0.192	0.24	-1.07 (inactive)	0.97	0.535	0.455	0.988	1.59	0.528
CCN1C(=O)[C@H]2[C@H]3[C@H](O)[C@H](O)CC(=NOC[C@@H](C)[C@H](OCc4ccccc4)C(C)C)[C@@H]3CC[C@H]2C1=O	0.607	-1.05 (inactive)	-4.13 (inactive)	-0.673 (inactive)	0.8	0.568 (inactive)	-0.145	0.355	0.457	-0.0936	1.16	-0.035	-0.171	0.879 (inactive)	0.405	0.254	0.108	0.284	0.132	0.359
Cc1ccc(F)cc1S(=O)(=O)N[C@@H]1CCN(Cc2ccc(CC(C)C)cc2)C1	0.446	-25.8 (active)	-21.4 (active)	-4.49 (inactive)	1.59	-19.5 (active)	-0.192	-0.0204	-0.734	-0.17	-0.242	-0.389	-0.24	1.1 (inactive)	-0.253	-1.12	-0.397	-0.301	-0.0911	0.346
C[C@H]1CC[C@@H](C(=O)O)N[C@@H]1c1ccc(C#CCN(C)C)cc1	-0.521	1.07 (inactive)	-0.509 (inactive)	-0.434 (inactive)	-0.141	0.657 (inactive)	-0.128	0.102	0.498	-0.0564	0.785	-0.275	-0.337	-0.248 (inactive)	0.425	0.429	0.44	0.481	0.33	0.222
